# Test results published in PubChem BioAssay (Tox21).
# A number with no mark means an inactive call. Inconclusive results are not listed. Where a call stands in place of a potency, no number is given. The source made the active and inactive calls. Unless noted, calls come from the whole dose curve.
# Legend:
# [1] = molecular target: Androgen receptor (Homo sapiens) (UniProt P10275); experiment: qHTS assay to identify small molecule agonists of the androgen receptor (AR) signaling pathway in the presence of an antagonist (AID 1259381); note: nearly all actives have a fitted effect of over 15% in size
# In short: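 MDA-kb2 human breast carcinoma cells carrying an MMTV-luciferase reporter (AR- and GR-responsive) were treated with compounds at 15 concentrations plus 3.0uM final nilutamide for 16hr at 37C without CO2; luminescence was read after ONE-Glo addition.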
# [2] = qHTS assay to identify small molecule antagonists of the estrogen receptor beta (ER-beta) signaling pathway - cell viability counter screen (AID 1259382; active = well fitted curve in the direction sought with a large enough effect in the repeat runs; an effect the other way counts as inactive or inconclusive;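 note: HEK293T cells carrying ER-beta-UAS-bla reporter stimulated with estradiol; series mostly up to about 92 µM; nearly all actives have a fitted effect of over 55% in size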)
# In short: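 ER-beta-UAS-bla HEK293T cells (2,000/well, 2% charcoal-stripped FBS) were pre-incubated 6 hr at 37C, then given compound plus 1nM final 17-beta-estradiol for 16 hr. Viability was read in the same wells by CellTiter-Glo luminescence after 30 min at room temperature.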
# [3] = qHTS assay to identify small molecule agonists or antagonists of the thyroid stimulating hormone receptor (TSHR) signaling pathway - wild type cell line counter screen (AID 1259384)
# In short: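 Wild-type HEK293 cells were plated 18 h at 37 C/5% CO2, pin-dosed with compound plus Ro20-1724 medium, held 30 min at room temperature, then given cAMP-d2 and anti-cAMP-cryptate; fluorescence was read after 1 h. Fifteen concentrations, triplicate.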
# [4] = molecular target: Thyrotropin receptor (Homo sapiens) (UniProt P16473); experiment: qHTS assay to identify small molecule antagonists of the thyroid stimulating hormone receptor (TSHR) signaling pathway (AID 1259385); note: nearly all actives have a fitted effect of over 20% in size
# In short: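 TSHR-HEK293 cells were plated and held 18 h at 37C/5% CO2, then given compound plus Ro20-1724 and stimulated with TSH at 1.5 ng/mL final. After 30 min at room temperature, cAMP was detected with cAMP-d2/anti-cAMP-cryptate (1 h) by fluorescence.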
# [5] = qHTS assay to identify small molecule agonists of the estrogen receptor alpha (ER-alpha) signaling pathway in the presence of an antagonist - cell viability counter screen (AID 1259386; active = well fitted curve in the direction sought with a large enough effect in the repeat runs; an effect the other way counts as inactive or inconclusive;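 note: series mostly up to about 92 µM; cells exposed to compounds for 22 h at 37 °C before the viability read; nearly all actives have a fitted effect of over 30% in size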)
# In short: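 VM7Luc4E2 cells (endogenous full-length ER-alpha, 4×ERE-luciferase) were held 5 days in phenol red-free medium with 10% charcoal-stripped FBS, plated, then given 10.0nM ICI-182,780 and compounds at 15 concentrations for 22hr at 37C; viability read by CellTiter-Fluor fluorescence.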
# [6] = molecular target: Progesterone receptor (Homo sapiens) (UniProt P06401); experiment: qHTS assay to identify small molecule agonists of the progesterone receptor (PR) signaling pathway (AID 1346784); note: nearly all actives have a fitted effect of over 30% in size; note: potency is the fitted concentration of half-maximal effect
# In short: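 Agonist mode, quantitative HTS format in a HEK 293T line expressing a UAS-controlled beta-lactamase reporter; 16 hr compound exposure at 37C in 2% charcoal-stripped FBS, then LiveBLAzer B/G FRET fluorescence.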
# [7] = molecular target: Progesterone receptor (Homo sapiens) (UniProt P06401); experiment: qHTS assay to identify small molecule antagonists of the progesterone receptor (PR) signaling pathway (AID 1346795; active = well fitted inhibition curve with a large enough effect in the signal ratio in the repeat runs, not every such curve was filed as active; the % refers to the signal ratio)
# In short: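 HEK293T PR-UAS-bla reporter cells in charcoal-stripped serum (2%) received compound after a 6 hr settling period, followed by R5020 agonist at 1 nM final; 16 hr incubation preceded the FRET substrate step and fluorescence measurement.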
# [8] = qHTS assay to identify small molecule antagonists of the progesterone receptor (PR) signaling pathway - cell viability counter screen (AID 1346798; active = well fitted curve in the direction sought with a large enough effect in the repeat runs; an effect the other way counts as inactive or inconclusive; note: series mostly up to about 92 µM; nearly all actives have a fitted effect of over 50% in size)
# In short: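 Same-well multiplex: after 16 hr at 37C with compound and R5020 stimulation, HEK293T cells carrying a UAS-bla reporter received LiveBLAzer substrate (2 hr RT), then CellTiter-Glo (30 min RT) for luminescent viability.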
# [9] = qHTS assay to identify small molecule agonists of the progesterone receptor (PR) signaling pathway - cell viability counter screen (AID 1346799); note: nearly all actives have a fitted effect of over 45% in size
# In short: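 Counter screen for cytotoxicity: compound-treated PR-UAS-bla HEK293T cells (16 hr, 37C, 5% CO2) were assayed with CellTiter-Glo, luminescence measured after 30 min at room temperature.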
# [10] = molecular target: Estrogen receptor (Homo sapiens) (UniProt P03372); experiment: qHTS assay to identify small molecule agonists of the estrogen receptor alpha (ER-alpha) signaling pathway in the presence of an antagonist (AID 1259383); note: top concentration of the series differs between compounds; nearly all actives have a fitted effect of over 15% in size
# In short: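 VM7Luc4E2 cells (endogenous full-length ER-alpha, 4×ERE-luciferase) were precultured 5 days in phenol red-free medium with 10% charcoal-stripped FBS, given 10.0nM ICI-182,780 (final), then treated with compounds at 15 concentrations for 22hr at 37C; luminescence read with ONE-Glo.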
# Chain of Thyrotropin receptor (Homo sapiens) (P16473 whole entry, looked up): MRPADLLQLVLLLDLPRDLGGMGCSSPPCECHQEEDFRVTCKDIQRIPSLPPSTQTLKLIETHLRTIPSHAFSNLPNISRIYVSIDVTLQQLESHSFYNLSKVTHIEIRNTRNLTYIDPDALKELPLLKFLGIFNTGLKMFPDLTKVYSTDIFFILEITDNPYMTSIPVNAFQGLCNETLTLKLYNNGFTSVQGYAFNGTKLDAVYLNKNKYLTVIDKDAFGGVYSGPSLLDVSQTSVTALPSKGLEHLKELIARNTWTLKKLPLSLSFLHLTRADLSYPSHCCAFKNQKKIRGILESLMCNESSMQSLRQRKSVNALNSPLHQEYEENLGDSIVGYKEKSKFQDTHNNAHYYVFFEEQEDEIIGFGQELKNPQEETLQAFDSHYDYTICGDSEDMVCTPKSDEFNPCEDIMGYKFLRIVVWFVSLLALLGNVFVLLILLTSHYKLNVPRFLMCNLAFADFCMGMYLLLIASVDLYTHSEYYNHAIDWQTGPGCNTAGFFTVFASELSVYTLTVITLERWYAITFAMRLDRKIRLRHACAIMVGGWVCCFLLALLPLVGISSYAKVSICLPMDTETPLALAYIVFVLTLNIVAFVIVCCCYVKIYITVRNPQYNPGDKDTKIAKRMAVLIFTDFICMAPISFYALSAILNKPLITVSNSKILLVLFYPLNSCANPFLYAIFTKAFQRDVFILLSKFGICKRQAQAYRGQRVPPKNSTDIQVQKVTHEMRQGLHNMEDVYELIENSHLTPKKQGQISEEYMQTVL
# Chain of Progesterone receptor (Homo sapiens) (P06401 whole entry, looked up): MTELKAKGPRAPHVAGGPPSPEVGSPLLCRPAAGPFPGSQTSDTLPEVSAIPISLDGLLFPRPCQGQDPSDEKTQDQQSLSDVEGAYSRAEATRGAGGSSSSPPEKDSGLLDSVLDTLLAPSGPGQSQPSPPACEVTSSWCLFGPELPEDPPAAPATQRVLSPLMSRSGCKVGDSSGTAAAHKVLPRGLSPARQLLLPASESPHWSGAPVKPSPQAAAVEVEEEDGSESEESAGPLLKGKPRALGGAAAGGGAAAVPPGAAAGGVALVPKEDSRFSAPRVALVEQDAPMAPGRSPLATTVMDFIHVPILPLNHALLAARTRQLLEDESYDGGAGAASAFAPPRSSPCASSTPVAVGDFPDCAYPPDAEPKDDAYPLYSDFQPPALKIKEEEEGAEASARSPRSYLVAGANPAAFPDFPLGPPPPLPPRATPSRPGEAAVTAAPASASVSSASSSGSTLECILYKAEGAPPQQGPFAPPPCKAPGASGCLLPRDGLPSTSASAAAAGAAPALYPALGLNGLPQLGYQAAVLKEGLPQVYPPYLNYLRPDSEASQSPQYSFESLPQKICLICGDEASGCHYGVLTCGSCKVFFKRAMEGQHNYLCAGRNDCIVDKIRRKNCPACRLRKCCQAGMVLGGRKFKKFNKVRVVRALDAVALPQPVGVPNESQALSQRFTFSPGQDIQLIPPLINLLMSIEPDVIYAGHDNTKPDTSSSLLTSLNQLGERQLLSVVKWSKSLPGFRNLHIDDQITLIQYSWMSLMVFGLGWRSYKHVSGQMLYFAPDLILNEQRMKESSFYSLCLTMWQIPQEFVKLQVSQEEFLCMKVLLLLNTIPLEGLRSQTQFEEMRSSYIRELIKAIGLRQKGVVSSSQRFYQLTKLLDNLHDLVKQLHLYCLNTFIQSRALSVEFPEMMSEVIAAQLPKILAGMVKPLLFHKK
# Chain of Androgen receptor (Homo sapiens) (P10275 whole entry, looked up): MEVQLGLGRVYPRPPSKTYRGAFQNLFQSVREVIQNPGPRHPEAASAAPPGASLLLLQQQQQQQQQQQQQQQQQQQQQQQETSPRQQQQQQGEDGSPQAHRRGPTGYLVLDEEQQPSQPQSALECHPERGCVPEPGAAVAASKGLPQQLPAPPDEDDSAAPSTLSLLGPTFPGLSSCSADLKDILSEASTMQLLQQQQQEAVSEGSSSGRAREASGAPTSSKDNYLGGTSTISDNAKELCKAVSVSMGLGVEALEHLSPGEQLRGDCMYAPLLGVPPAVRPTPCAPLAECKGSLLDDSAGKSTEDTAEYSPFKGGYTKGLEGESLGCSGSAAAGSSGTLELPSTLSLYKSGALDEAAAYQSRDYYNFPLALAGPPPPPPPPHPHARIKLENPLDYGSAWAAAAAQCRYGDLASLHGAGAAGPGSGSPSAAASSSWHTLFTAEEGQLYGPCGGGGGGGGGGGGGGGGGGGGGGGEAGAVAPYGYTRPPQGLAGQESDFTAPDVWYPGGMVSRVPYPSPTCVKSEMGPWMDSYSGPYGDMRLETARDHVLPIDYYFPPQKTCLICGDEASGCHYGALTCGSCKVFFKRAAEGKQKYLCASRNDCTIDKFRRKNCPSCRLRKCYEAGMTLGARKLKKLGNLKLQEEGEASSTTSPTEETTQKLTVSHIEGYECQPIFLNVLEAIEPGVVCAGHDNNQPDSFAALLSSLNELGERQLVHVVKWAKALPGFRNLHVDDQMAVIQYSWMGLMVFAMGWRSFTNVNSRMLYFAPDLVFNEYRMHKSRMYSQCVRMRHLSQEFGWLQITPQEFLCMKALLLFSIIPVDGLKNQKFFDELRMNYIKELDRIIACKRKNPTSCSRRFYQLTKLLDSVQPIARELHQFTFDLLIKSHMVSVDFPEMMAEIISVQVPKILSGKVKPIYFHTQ
# Chain of Estrogen receptor (Homo sapiens) (P03372 whole entry, looked up): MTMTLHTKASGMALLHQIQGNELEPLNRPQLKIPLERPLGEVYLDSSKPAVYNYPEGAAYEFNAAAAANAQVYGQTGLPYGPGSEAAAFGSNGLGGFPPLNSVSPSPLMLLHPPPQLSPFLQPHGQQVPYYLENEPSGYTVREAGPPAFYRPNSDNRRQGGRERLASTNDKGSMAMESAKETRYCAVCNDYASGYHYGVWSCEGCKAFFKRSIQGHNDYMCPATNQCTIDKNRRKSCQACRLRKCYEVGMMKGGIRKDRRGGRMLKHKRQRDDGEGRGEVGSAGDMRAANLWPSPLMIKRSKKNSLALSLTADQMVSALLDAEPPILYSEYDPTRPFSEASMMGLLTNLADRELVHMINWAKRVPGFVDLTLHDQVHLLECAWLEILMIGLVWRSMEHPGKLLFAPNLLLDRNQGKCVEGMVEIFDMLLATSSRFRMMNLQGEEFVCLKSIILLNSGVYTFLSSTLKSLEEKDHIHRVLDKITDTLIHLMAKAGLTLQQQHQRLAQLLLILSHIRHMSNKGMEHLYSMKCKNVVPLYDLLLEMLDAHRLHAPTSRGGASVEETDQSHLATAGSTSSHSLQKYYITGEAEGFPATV
structure (smiles),measurement,setting,value
C=CCOC(=O)CCCCCC,outcome,[1],inactive
same,outcome,[2],inactive
same,outcome,[3],inactive
same,outcome,[4],inactive
same,outcome,[5],inactive
same,Potency,[6],inactive
same,Potency,[7],inactive
same,outcome,[8],inactive
same,outcome,[9],inactive
CCCC(=O)OC/C=C(\C)CCC=C(C)C,outcome,[2],inactive
same,Potency,[10],inactive
same,outcome,[3],inactive
same,outcome,[4],inactive
same,outcome,[5],inactive
same,Potency,[6],inactive
same,Potency,[7],inactive
same,outcome,[8],inactive
O=C(Cl)c1ccccc1[N+](=O)[O-],outcome,[1],inactive
same,outcome,[2],inactive
same,outcome,[3],inactive
same,outcome,[4],inactive
same,outcome,[5],inactive
same,Potency,[6],inactive
same,Potency,[7],inactive
same,outcome,[8],inactive
same,outcome,[9],inactive
CC(=O)CC(=O)Nc1ccc(C)cc1C,outcome,[1],inactive
same,outcome,[2],inactive
same,outcome,[3],inactive
same,outcome,[4],inactive
same,Potency,[6],inactive
same,outcome,[8],inactive
same,outcome,[9],inactive
CC1CCc2c(N3CCC(O)CC3)c(F)cc3c(=O)c(C(=O)O)cn1c23 (centres undefined),outcome,[2],inactive
same,Potency,[10],inactive
same,outcome,[3],inactive
same,outcome,[4],inactive
same,outcome,[5],inactive
same,Potency,[6],inactive
same,Potency,[7],inactive
same,outcome,[8],inactive
same,outcome,[9],inactive
CC(C)Nc1ccccc1,outcome,[2],inactive
same,Potency,[10],inactive
same,outcome,[3],inactive
same,outcome,[4],inactive
same,outcome,[5],inactive
same,Potency,[6],inactive
same,Potency,[7],inactive
same,outcome,[8],inactive
same,outcome,[9],inactive
C[C@]12CCC(=O)C=C1CC[C@H]1[C@@H]3CC[C@](O)(C(=O)CO)[C@@]3(C)C[C@H](O)[C@@]12F,outcome,[2],inactive
same,Potency,[10],inactive
same,outcome,[3],inactive
same,outcome,[4],inactive
same,outcome,[5],inactive
same,Potency,[6],1.68 µM (active)
same,Potency,[7],inactive
same,outcome,[8],inactive
CCOC(=O)CC1(C)OCC(C)O1 (centres undefined),outcome,[2],inactive
same,Potency,[10],inactive
same,outcome,[3],inactive
same,outcome,[4],inactive
same,outcome,[5],inactive
same,Potency,[6],inactive
same,Potency,[7],inactive
same,outcome,[8],inactive
same,outcome,[9],inactive
O=C1CCCCO1,outcome,[2],inactive
same,Potency,[10],inactive
same,outcome,[3],inactive
same,outcome,[4],inactive
same,outcome,[5],inactive
same,Potency,[6],inactive
same,Potency,[7],inactive
same,outcome,[8],inactive
same,outcome,[9],inactive
CC(C)OC(=O)OCOP(=O)(CO[C@H](C)Cn1cnc2c(N)ncnc21)OCOC(=O)OC(C)C,outcome,[2],inactive
same,Potency,[10],inactive
same,outcome,[3],inactive
same,outcome,[4],inactive
same,outcome,[5],inactive
same,Potency,[6],inactive
same,Potency,[7],inactive
same,outcome,[8],inactive
CCCCOC(=O)C(C)O (centres undefined),outcome,[2],inactive
same,Potency,[10],inactive
same,outcome,[3],inactive
same,outcome,[4],inactive
same,outcome,[5],inactive
same,Potency,[6],inactive
same,Potency,[7],inactive
same,outcome,[8],inactive
same,outcome,[9],inactive
CCCCC1CCC(O)CC1 (centres undefined),outcome,[1],inactive
same,outcome,[2],inactive
same,Potency,[6],inactive
same,Potency,[7],inactive
same,outcome,[8],inactive
same,outcome,[9],inactive
Cc1c(NC(=O)c2cccnc2)c(=O)n(-c2ccccc2)n1C,outcome,[2],inactive
same,Potency,[10],inactive
same,outcome,[3],inactive
same,outcome,[4],inactive
same,outcome,[5],inactive
same,Potency,[6],inactive
same,Potency,[7],inactive
same,outcome,[8],inactive
same,outcome,[9],inactive
O=C1NC(c2ccccc2)(c2ccccc2)C(=O)N1COP(=O)(O)O,outcome,[1],inactive
same,outcome,[2],inactive
same,outcome,[3],inactive
same,outcome,[4],inactive
same,outcome,[5],inactive
same,Potency,[6],inactive
same,Potency,[7],inactive
same,outcome,[8],inactive
same,outcome,[9],inactive
C/C(CC(C)C)=N\O,outcome,[2],inactive
same,Potency,[10],inactive
same,outcome,[3],inactive
same,outcome,[4],inactive
same,outcome,[5],inactive
same,Potency,[6],inactive
same,Potency,[7],inactive
same,outcome,[8],inactive
same,outcome,[9],inactive
CC(CO)(CO)CO,outcome,[2],inactive
same,Potency,[10],inactive
same,outcome,[3],inactive
same,outcome,[4],inactive
same,outcome,[5],inactive
same,Potency,[6],inactive
same,Potency,[7],inactive
same,outcome,[8],inactive
same,outcome,[9],inactive
OC1OCCOC1O (centres undefined),outcome,[2],inactive
same,Potency,[10],inactive
same,outcome,[3],inactive
same,outcome,[4],inactive
same,outcome,[5],inactive
same,Potency,[6],inactive
same,Potency,[7],inactive
same,outcome,[8],inactive
same,outcome,[9],inactive
CC(C)[C@H]1CC[C@H](C)C[C@@H]1O,outcome,[1],inactive
same,outcome,[2],inactive
same,outcome,[3],inactive
same,outcome,[4],inactive
same,Potency,[6],inactive
same,Potency,[7],inactive
same,outcome,[8],inactive
same,outcome,[9],inactive
C=CC/C=C/C,outcome,[2],inactive
same,Potency,[10],inactive
same,outcome,[3],inactive
same,outcome,[4],inactive
same,outcome,[5],inactive
same,Potency,[6],inactive
same,Potency,[7],inactive
same,outcome,[8],inactive
same,outcome,[9],inactive
C=CCCCC,outcome,[2],inactive
same,Potency,[10],inactive
same,outcome,[3],inactive
same,outcome,[4],inactive
same,outcome,[5],inactive
same,Potency,[6],inactive
same,Potency,[7],inactive
same,outcome,[8],inactive
same,outcome,[9],inactive
CN(C)CCN(C)CCO,outcome,[2],inactive
same,Potency,[10],inactive
same,outcome,[3],inactive
same,outcome,[4],inactive
same,outcome,[5],inactive
same,Potency,[6],inactive
same,Potency,[7],inactive
same,outcome,[8],inactive
same,outcome,[9],inactive
CC1c2ccccc2CN1NC(=O)c1ccc(Cl)c(S(N)(=O)=O)c1 (centres undefined),outcome,[2],inactive
same,Potency,[10],inactive
same,outcome,[3],inactive
same,outcome,[4],inactive
same,outcome,[5],inactive
same,Potency,[6],inactive
same,Potency,[7],inactive
same,outcome,[8],inactive
same,outcome,[9],inactive
Cc1cc(-c2ccccc2)nnc1NCCN1CCOCC1,outcome,[2],inactive
same,Potency,[10],inactive
same,outcome,[3],inactive
same,outcome,[4],inactive
same,outcome,[5],inactive
same,Potency,[6],inactive
same,Potency,[7],inactive
same,outcome,[8],inactive
same,outcome,[9],inactive
O=C1c2ccccc2C(=O)c2cc(Cl)ccc21,"activity change, negative = cytotoxicity",[2],1.86% [at 8.39 µM]
same,activation,[10],1.09% [at 8.39 µM]
same,cAMP activity change,[3],2.64% [at 8.39 µM]
same,"activity change, negative = inhibition",[4],-1.43% [at 8.39 µM]
same,"activity change, negative = cytotoxicity",[5],1.35% [at 8.39 µM]
same,activation,[6],2.34% [at 8.39 µM]
same,"activity change, negative = inhibition",[7],1.29% [at 8.39 µM]
same,"activity change, negative = cytotoxicity",[8],-7.61% [at 8.39 µM]
same,"activity change, negative = cytotoxicity",[9],13.3% [at 8.39 µM]
CCCCCCC1(C)CCC(=O)O1 (centres undefined),outcome,[2],inactive
same,Potency,[10],inactive
same,outcome,[3],inactive
same,outcome,[4],inactive
same,outcome,[5],inactive
same,Potency,[6],inactive
same,Potency,[7],inactive
same,outcome,[8],inactive
same,outcome,[9],inactive
CCNC(=O)NCc1cccc(Cl)c1,outcome,[2],inactive
same,Potency,[10],inactive
same,outcome,[3],inactive
same,outcome,[4],inactive
same,outcome,[5],inactive
same,Potency,[6],inactive
same,Potency,[7],inactive
same,outcome,[8],inactive
same,outcome,[9],inactive
O=C(O)CNC(=O)CNC(=O)CNC(=O)CSC(=O)c1ccccc1,outcome,[2],inactive
same,Potency,[10],inactive
same,outcome,[3],inactive
same,outcome,[4],inactive
same,outcome,[5],inactive
same,Potency,[6],inactive
same,Potency,[7],inactive
same,outcome,[8],inactive
same,outcome,[9],inactive
